MARV entry inh – qHTS for inhibitors of binding or entry into cells for Marburg Virus | Marburg virus pseudotyped entry inhibition, cell reporter | Potency, µM (top dose mostly 37.8 µM), most hits filed as inhibitors | actives 1.8% (n = 300,000); calls by dose curve; tested in HEK293 cells
Lassa entry inh – qHTS for Inhibitors of binding or entry into cells for Lassa Virus. AID 540256, 2011. actives 1.2% (n = 300,000). Lassa virus pseudotype entry inhibition, cell reporter. Potency, µM (series often up to 37.9 µM), most hits filed as inhibitors; calls by dose curve; tested in HEK293 cells; further: nearly all actives have a fitted effect of over 50% in size
Cycloheximide cs – Cycloheximide Counterscreen for Small Molecule Inhibitors of Shiga Toxin | AID 2314, 2010 | actives 12% (n = 300,000) | max response, % | cell reporter, cycloheximide protein synthesis inhibition counterscreen; in the data active means max response mostly above about 13%, no sharp cut-off; inactive means mostly below about 14%; further: read at 38.3 µM for the half of the compounds with a filed dose
Shiga toxin inh – A qHTS for Small Molecule Inhibitors of Shiga Toxin. inhibition, % at 38.7 µM. Vero cells, Shiga toxin protein synthesis inhibition reporter. AID 2315, 2010. actives 9.2% (n = 290,000); in the data active means inhibition mostly above about 28%, no sharp cut-off; inactive means mostly below about 43%
Each line names hits and unclear results; the compound was inactive in the other large screens. Sampled rows, rich in hits. Any-hit rate of the full collection: about 12%.

COCCn1c(C)cc(C(=O)COC(=O)c2cncc(Br)c2)c1C	MARV entry inh inconclusive, Cycloheximide cs 36, Shiga toxin inh 54
COc1ccc(CC(=O)Nc2nnc(C(C)C)s2)cc1	Cycloheximide cs 19
S=C(N/N=C/c1ccc(Br)cc1)N1CCCCC1	MARV entry inh inconclusive, Cycloheximide cs 40.0, Shiga toxin inh 63.5
CC(Sc1nc2ccccc2[nH]1)C(=O)O (centres undefined)	MARV entry inh inconclusive
COc1ccc(/C=C/C(=O)N2CCCc3ccccc32)c(OC)c1	MARV entry inh inconclusive, Lassa entry inh inconclusive, Cycloheximide cs 14.0
CCOc1ccc(/C=C/C(=O)Nc2ccccc2C(F)(F)F)cc1	MARV entry inh inconclusive, Lassa entry inh inconclusive, Cycloheximide cs 36, Shiga toxin inh 38
CCCN1C=CC(=C/C=C(\C#N)C(=O)OCC)C=C1	Cycloheximide cs 28, Shiga toxin inh 93 (no result: Lassa entry inh)
O=C(CC1Sc2ccccc2NC1=O)Nc1cccc(-c2nnc3n2CCCCC3)c1 (centres undefined)	Shiga toxin inh 97
COc1ccc(CC(=O)O/N=C(\N)Cc2cccc3ccccc23)cc1OC	none
O=C(Nc1ccnn1C1CCN(C(=O)CCc2ccc(F)cc2)CC1)C1CCOC1 (centres undefined)	MARV entry inh inconclusive, Lassa entry inh inconclusive, Cycloheximide cs 20
CC(C)(C)NC(=S)Nc1ccc(Nc2ccccc2)cc1	Cycloheximide cs 19, Shiga toxin inh 46
N#CCC(=O)Nc1ccc(C(=O)NCCC(c2ccccc2)c2ccccc2)cc1	none (no result: Lassa entry inh)
CN(Cc1cccs1)C(=O)CSc1nc2ccccc2[nH]1	Cycloheximide cs 47, Shiga toxin inh 123 (no result: MARV entry inh, Lassa entry inh)
CC(CCc1ccccc1)NC(=O)COC(=O)c1ccc(NC(=O)CC#N)cc1 (centres undefined)	none (no result: MARV entry inh, Lassa entry inh)
CCOc1ccc(NCc2cccn2-c2nnc(N3CCC(C(=O)NCCCN4CCCCC4)CC3)s2)cc1	Cycloheximide cs 17, Shiga toxin inh 23 (no result: MARV entry inh, Lassa entry inh)
CCn1nnc(NC(=O)c2ccc([N+](=O)[O-])o2)n1	none
CCCCOc1ccc(C(=O)NCC(=O)NCC2CCCO2)cc1 (centres undefined)	none
C/C(=N\Nc1ccc(Cl)c(C(=O)O)c1)c1ccc2c(c1)OCO2	Cycloheximide cs 88, Shiga toxin inh active
Cc1cccc(C)c1OCc1cc(C(=O)N2CCN(c3ccccn3)CC2)no1	Cycloheximide cs 44, Shiga toxin inh 46 (no result: MARV entry inh, Lassa entry inh)
CC(C)=N/N=C1\NC(=O)C(C)S1 (centres undefined)	Cycloheximide cs 29 (no result: MARV entry inh, Lassa entry inh)
CCN1CCS/C1=C\C=C\C1=[N+](CC)CCS1	MARV entry inh 2.5µM (no result: Lassa entry inh)
Cc1ccc(Nc2nc(/N=C/NO)n[nH]2)cc1C	MARV entry inh inconclusive, Cycloheximide cs 27, Shiga toxin inh 65
O=C1NC(c2ccc(Br)cc2)Nc2sc3c(c21)CCC3 (centres undefined)	MARV entry inh inconclusive
CN(C)S(=O)(=O)c1cccc(NC(=O)c2cncc(Br)c2)c1	MARV entry inh inconclusive
CC1CCCN(C(=O)Nc2ccc(Br)cc2Cl)C1 (centres undefined)	Cycloheximide cs 45, Shiga toxin inh 96 (no result: MARV entry inh, Lassa entry inh)
CCCc1ncc(C(=O)c2ccc(OC)cc2)n1C	Shiga toxin inh 42
COc1ccc(NC(=O)/C(Cl)=C(/Cl)S(=O)(=O)Cc2ccccc2)cn1	MARV entry inh inconclusive, Lassa entry inh 22µM, Cycloheximide cs 46, Shiga toxin inh 101
N#Cc1nc(-c2ccc(COc3ccccc3)o2)oc1NCc1cccnc1	none (no result: Cycloheximide cs, Shiga toxin inh)
O=c1c(-c2ccccc2)[n+]([O-])c2ccccc2n1O	none
O=C(/C=C/c1ccc2c(c1)OCO2)Nc1nc(-c2ccc(F)cc2)cs1	none
CC1=CCC(C(=O)O)C(C(=O)O)C1 (centres undefined)	none
CC(C)=C1C2CCC1C(C(=O)Nc1sc(C)c(-c3ccc(C(C)C)cc3)c1C(N)=O)C2C(=O)O (centres undefined)	MARV entry inh 21µM, Lassa entry inh inconclusive
Cc1cc(=O)n2[nH]c(-c3ccccc3)cc2n1	Shiga toxin inh 65.7
Cc1cccc(CS(=O)(=O)c2ncc(Cl)c(C(=O)Nc3nnc(C(C)C)s3)n2)c1	MARV entry inh inconclusive, Lassa entry inh inconclusive, Cycloheximide cs 54, Shiga toxin inh 45
Cc1cccc(OCC(=O)NCC2(N3CCN(C)CC3)CCCCC2)c1	MARV entry inh inconclusive (no result: Cycloheximide cs, Shiga toxin inh)
O=C(NCc1ccco1)c1cc(-c2cccc(Cl)c2)on1	MARV entry inh inconclusive, Lassa entry inh inconclusive, Cycloheximide cs 33, Shiga toxin inh 38
CN(C)S(=O)(=O)c1ccc(NC(=O)c2ccccn2)cc1	MARV entry inh inconclusive, Lassa entry inh inconclusive, Cycloheximide cs 34, Shiga toxin inh 112
Cc1cc(C(=O)NCCCC(=O)O)c(C)o1	none
O=C(Nc1ccnn1C1CCN(C2CCCCC2)CC1)c1cccc(F)c1	none (no result: MARV entry inh, Lassa entry inh)
Nc1nc2ccccc2n1/N=C/c1ccc2c(c1)OCO2	MARV entry inh inconclusive, Cycloheximide cs 32, Shiga toxin inh 91
Cc1ccc(NC(=O)NCc2c(C)nn(C)c2C)cc1Cl	Cycloheximide cs 26, Shiga toxin inh 75
Cc1ccc(/C=C2\SC(=S)N(CCC(=O)NNC(=O)c3ccncc3)C2=O)cc1	none
O=C(Nc1cccc2ccccc12)c1ccc([N+](=O)[O-])cc1	Cycloheximide cs 14 (no result: MARV entry inh, Lassa entry inh)
COC(=O)c1cc2c(s1)-c1ccc(OC)cc1CC2	Cycloheximide cs 55, Shiga toxin inh 115 (no result: MARV entry inh, Lassa entry inh)
Cc1cccc(-c2noc(-c3ccccc3C(=O)NCC3CCCO3)n2)c1 (centres undefined)	Cycloheximide cs 63, Shiga toxin inh 143

High-throughput results from PubChem BioAssay.
